The results in this text go back to PubChem BioAssay (NCATS).

Assay [1] addresses Rap guanine nucleotide exchange factor 3 (Homo sapiens) (UniProt O95398). Put plainly: Confirmatory qHTS for antagonist of cAMP-regulated guanine nucleotide exchange factor 3 (EPAC1) (AID 1645880). Note: nearly all actives have a fitted effect of over 55% in size. Note: potency is the fitted concentration of half-maximal effect. Put shortly: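 Nucleotide exchange uses 100 nM EPAC1, 250 nM RAP1B-BODIPY-GDP and 50 uM GDP, with compounds in a concentration-titration series. After 5 min at room temperature, fluorescence (480 nm ex/540 nm em) is read every 5 min for 30 min. Data are normalized to control ATA and DMSO.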

Assay [2] has the same target. Put plainly: Confirmatory qHTS for agonist of cAMP-regulated guanine nucleotide exchange factor 3 (EPAC1) (AID 1645881).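 For activation: EPAC1 catalysed release of BODIPY-GDP from Rap1B seen as fluorescence loss; 100% = effect of cAMP agonist control.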 Note: nearly all actives have a fitted effect of over 75% in size. Note: potency is the fitted concentration of half-maximal effect.
For assay [3], the target named is Rap guanine nucleotide exchange factor 4 (Homo sapiens) (UniProt Q8WZA2). Put plainly: Confirmatory qHTS for agonist of cAMP-regulated guanine nucleotide exchange factor 4 (EPAC2) (AID 1645884). For activation: % is set by controls: 0 for no effect and ±100 for the full control effect.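 Note: nucleotide exchange releases bodipy-GDP from Rap1 and this lowers its fluorescence; nearly all actives have a fitted effect of over 65% in size.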 Note: potency is the fitted concentration of half-maximal effect. On the technique in general: In qHTS, concentration-response curves come from the screen itself.
Chain of Rap guanine nucleotide exchange factor 4 (Homo sapiens) (Q8WZA2 whole entry, looked up): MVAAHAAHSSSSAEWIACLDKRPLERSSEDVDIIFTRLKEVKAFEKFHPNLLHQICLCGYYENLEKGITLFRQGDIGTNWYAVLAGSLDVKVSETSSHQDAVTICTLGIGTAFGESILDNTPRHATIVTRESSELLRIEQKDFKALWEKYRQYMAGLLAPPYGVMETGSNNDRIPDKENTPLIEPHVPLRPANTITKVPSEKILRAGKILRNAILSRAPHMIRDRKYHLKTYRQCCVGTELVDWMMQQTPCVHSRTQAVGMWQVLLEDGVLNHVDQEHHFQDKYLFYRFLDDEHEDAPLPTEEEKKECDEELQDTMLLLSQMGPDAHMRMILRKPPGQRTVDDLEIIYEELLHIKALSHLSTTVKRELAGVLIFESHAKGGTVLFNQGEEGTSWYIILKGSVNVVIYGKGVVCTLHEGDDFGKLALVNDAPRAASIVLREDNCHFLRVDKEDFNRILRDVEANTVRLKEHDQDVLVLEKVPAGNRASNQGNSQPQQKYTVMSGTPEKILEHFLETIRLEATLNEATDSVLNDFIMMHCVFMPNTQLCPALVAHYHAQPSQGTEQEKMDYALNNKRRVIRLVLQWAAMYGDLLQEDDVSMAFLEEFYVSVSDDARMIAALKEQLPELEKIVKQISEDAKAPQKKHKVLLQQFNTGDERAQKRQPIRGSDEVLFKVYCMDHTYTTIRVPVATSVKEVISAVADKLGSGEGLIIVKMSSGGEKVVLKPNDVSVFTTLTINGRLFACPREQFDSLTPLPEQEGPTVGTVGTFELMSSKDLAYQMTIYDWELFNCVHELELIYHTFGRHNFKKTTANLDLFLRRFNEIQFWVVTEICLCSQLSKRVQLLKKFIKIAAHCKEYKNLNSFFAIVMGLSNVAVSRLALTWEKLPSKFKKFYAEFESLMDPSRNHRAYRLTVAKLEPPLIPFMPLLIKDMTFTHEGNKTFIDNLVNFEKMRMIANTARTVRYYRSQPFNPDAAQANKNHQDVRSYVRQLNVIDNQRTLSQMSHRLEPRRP
The target is the same in assay [4]. The experiment in a line: Confirmatory qHTS for antagonist of cAMP-regulated guanine nucleotide exchange factor 4 (EPAC2) (AID 1645885). For activity change, negative = inhibition: % is set by controls: 0 for no effect and ±100 for the full control effect. Note: nearly all actives have a fitted effect of over 25% in size. Note: potency is the fitted concentration of half-maximal effect.
Assay [5] deals with Rap guanine nucleotide exchange factor 3 (Homo sapiens) (UniProt O95398). Put plainly: Counterscreen qHTS for antagonist of cAMP-regulated guanine nucleotide exchange factor 3 (EPAC1) (AID 1645888).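 Note: fluorescence loss as bound BODIPY-GDP is released from Rap1B; % of control where 0% means no effect.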 A digest of the protocol: (§1)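 Measured: fluorescence of BODIPY-GDP bound to Rap1B, which falls as exchange proceeds. Conditions include 50 uM competing GDP, 5 and 30 min reads, and a later cAMP challenge for antagonist detection.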
Chain of Rap guanine nucleotide exchange factor 3 (Homo sapiens) (O95398 whole entry, looked up): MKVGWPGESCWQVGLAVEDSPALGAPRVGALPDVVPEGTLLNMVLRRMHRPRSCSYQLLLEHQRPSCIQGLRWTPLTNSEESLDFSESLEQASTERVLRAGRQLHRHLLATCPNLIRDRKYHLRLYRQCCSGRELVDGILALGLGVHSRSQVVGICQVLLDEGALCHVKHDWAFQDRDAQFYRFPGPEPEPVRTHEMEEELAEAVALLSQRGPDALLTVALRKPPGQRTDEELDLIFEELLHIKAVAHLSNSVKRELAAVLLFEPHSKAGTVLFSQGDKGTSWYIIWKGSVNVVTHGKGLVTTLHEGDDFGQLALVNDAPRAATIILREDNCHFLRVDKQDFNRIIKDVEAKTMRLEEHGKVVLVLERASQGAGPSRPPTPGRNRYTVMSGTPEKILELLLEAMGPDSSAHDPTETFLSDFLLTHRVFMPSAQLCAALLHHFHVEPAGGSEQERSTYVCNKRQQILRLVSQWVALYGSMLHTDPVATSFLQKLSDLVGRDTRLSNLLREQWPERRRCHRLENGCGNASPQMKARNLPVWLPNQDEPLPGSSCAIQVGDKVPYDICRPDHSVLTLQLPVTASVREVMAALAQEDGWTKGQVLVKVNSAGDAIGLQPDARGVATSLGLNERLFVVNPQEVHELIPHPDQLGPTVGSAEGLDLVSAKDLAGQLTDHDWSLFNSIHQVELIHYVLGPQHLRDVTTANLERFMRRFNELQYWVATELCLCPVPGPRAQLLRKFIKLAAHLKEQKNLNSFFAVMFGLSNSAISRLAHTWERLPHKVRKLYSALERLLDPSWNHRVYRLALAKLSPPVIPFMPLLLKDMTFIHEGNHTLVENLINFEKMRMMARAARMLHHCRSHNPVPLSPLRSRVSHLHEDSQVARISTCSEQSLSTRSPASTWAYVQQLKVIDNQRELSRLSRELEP

For assay [6] the target is unchanged. The experiment in a line: Counterscreen qHTS for agonist of cAMP-regulated guanine nucleotide exchange factor 3 (EPAC1) (AID 1645889). For activation: % of control where 0% means no effect. Note: nearly all actives have a fitted effect of over 40% in size. Note: potency is the fitted concentration of half-maximal effect. Put shortly: as §1
(In general: A counterscreen serves to expose hits that act by an unwanted route or on another target.)

Records with an inconclusive call do not appear. Values without a mark were called inactive. The source made the active and inactive calls. Calls come from the whole dose curve; as a rule, active = well fitted curve in the direction sought with a large enough effect; inconclusive = small, poorly fitted or top-dose-only effect, or another doubt; inactive = no such curve, though single readings can be large; an effect the other way counts as inactive or inconclusive.

`CN(C)CCCN(C(=O)COc1ccc(Cl)cc1)c1nc2cc3c(cc2s1)OCCO3`: the Potency result in assay [1], in assay [2], in assay [3], in assay [4], in assay [5] and in assay [6] was “inactive” each time.
For `O=S(=O)(NCc1cn2ccsc2n1)c1cccs1`, the Potency result in assay [1], in assay [2] and in assay [4] was “inactive” throughout. Besides, the activation was 0% [at 17.1 µM, percent relative to cAMP agonist control] in assay [3] and 3.73% [at 30.8 µM] in assay [6]. Further, in assay [5], the activity change, negative = inhibition was -13.2% [at 30.8 µM].
As to `Cc1cc(C)c2c(CN3CCCCC3)cc(=O)oc2c1`, the Potency result in assay [1], in assay [2], in assay [3], in assay [4], in assay [5] and in assay [6] was “inactive” throughout.
Take `CCc1ccccc1N(CC(=O)NCCc1ccccc1)C(=O)CCC(=O)Nc1ccccn1`: the Potency result in assay [1], in assay [2], in assay [3], in assay [4], in assay [5] and in assay [6] was “inactive” in each case.
Consider `CC(=N\NC(=O)c1ccccc1)/C(=N/O)C(=O)Nc1ccccc1`, for which the Potency in assay [1] is 3.16 µM (active). Also, the Potency result in assay [2] and in assay [4] was “inactive” in each case. Also, the activation was 7.97% [at 17.1 µM, percent relative to cAMP agonist control] in assay [3] and 27.9% [at 30.8 µM] in assay [6]. Moreover, the activity change, negative = inhibition in assay [5] was 9.03% [at 30.8 µM].
Take `O=C(NCc1ccncc1)C1Cc2c(-c3ccccc3Oc3ccccc3)ccnc2O1` (configuration not stated): the Potency result in assay [1], in assay [2], in assay [3], in assay [4], in assay [5] and in assay [6] was “inactive” throughout.
Regarding `C/C=C/C(=O)N1c2ccc(C)cc2C(C)=CC1(C)C`, the Potency entry in assay [1], in assay [2], in assay [3], in assay [4], in assay [5] and in assay [6] was “inactive” throughout.
For the compound `CC(C)(C)c1ccc(C(CC(=O)O)NC(=O)CSc2ccccc2)cc1` (configuration not stated), the Potency entry in assay [1], in assay [2], in assay [3], in assay [4], in assay [5] and in assay [6] was “inactive” in each case.
In the case of `CC(=O)NC(C)c1nc2ccccc2n1Cc1ccccc1Cl` (configuration not stated), the Potency entry in assay [1], in assay [2], in assay [3], in assay [4], in assay [5] and in assay [6] was “inactive” throughout.
Take `Cc1ccc(Cn2c(SCC(=O)N/N=C/c3ccc(C)o3)nc3ccccc32)cc1`: the Potency in assay [1] is 47.8 µM (active). The Potency entry in assay [2], in assay [3], in assay [4], in assay [5] and in assay [6] was “inactive” in each case.
Turning to `CO/N=C(/COc1ccc(F)cc1)c1ccc(OC)cc1`, the Potency result in assay [1], in assay [2] and in assay [4] was “inactive” throughout. The activation in assay [3] was -0.137% [at 17.1 µM, percent relative to cAMP agonist control]; in assay [6], 2.57% [at 30.8 µM]. Moreover, the activity change, negative = inhibition in assay [5] was -12% [at 30.8 µM].
Regarding `CC(NC(=O)c1cc(S(=O)(=O)N2CCOCC2)ccc1N1CCCC1)c1ccc(Cl)c(Cl)c1` (configuration not stated), the Potency entry in assay [1], in assay [2], in assay [3], in assay [4], in assay [5] and in assay [6] was “inactive” throughout.
Regarding `CC(=O)Nc1nc(C)c(Oc2ccc(Cl)cc2Cl)c(=O)[nH]1`, the Potency entry in assay [1], in assay [2] and in assay [4] was “inactive” in each case. Also, the activation in assay [3] was 0% [at 17.1 µM, percent relative to cAMP agonist control]; in assay [6], 7.36% [at 30.8 µM]. The activity change, negative = inhibition in assay [5] is -5.48% [at 30.8 µM].
With `Cc1ccc(OCC(=O)Nc2ccccc2N2CCCC2)c(C)c1`, the Potency entry in assay [1], in assay [2], in assay [3], in assay [4], in assay [5] and in assay [6] was “inactive” each time.
In the case of `CCOc1ccc(NS(=O)(=O)c2cc3c(cc2C)N(C)CCO3)cc1`, the Potency result in assay [1], in assay [2] and in assay [4] was “inactive” throughout. Moreover, the activation in assay [3] was 7.18% [at 17.1 µM, percent relative to cAMP agonist control]; in assay [6] it was 29.5% [at 30.8 µM]. For the same compound, the activity change, negative = inhibition in assay [5] is -12% [at 30.8 µM].
For `Nc1c(C(=O)c2ccccc2)sc2nsc(SCCN3CCCC3)c12`, the Potency result in assay [1] and in assay [5] was “inactive” throughout. The Potency in assay [2] was 100 µM (active); in assay [3], 100 µM (active); in assay [4], 84.9 µM (active); in assay [6], 39.8 µM (active).
On to `COC(=O)CSc1nc2c(c(=O)n(C)c(=O)n2C)n1CCCc1ccccc1`, for which the Potency result in assay [1], in assay [2] and in assay [4] was “inactive” throughout. In addition, the activation in assay [3] is 4.31% [at 17.1 µM, percent relative to cAMP agonist control]; in assay [6], 0.96% [at 30.8 µM]. Also, the activity change, negative = inhibition in assay [5] is -3.64% [at 30.8 µM].
For `COc1ccccc1C1SCCN1S(C)(=O)=O` (configuration not stated), the Potency entry in assay [1], in assay [2], in assay [3], in assay [4], in assay [5] and in assay [6] was “inactive” throughout.
As for `Cc1ccc(C2(C)NC(=O)N(CC(=O)Nc3ccccc3N3CCCCC3)C2=O)cc1` (configuration not stated), the Potency entry in assay [1], in assay [2], in assay [3], in assay [4], in assay [5] and in assay [6] was “inactive” each time.
Take `O=C(COC(=O)Cc1ccc(Cl)cc1)Nc1ccc2[nH]c(=O)[nH]c2c1`: the Potency result in assay [1], in assay [2] and in assay [4] was “inactive” each time. Further, the activation in assay [3] was -3.41% [at 17.1 µM, percent relative to cAMP agonist control]; in assay [6], -0.761% [at 30.8 µM]. In addition, the activity change, negative = inhibition in assay [5] is -14.8% [at 30.8 µM].
For `CCOC(=O)C1=NNC2(CC(=O)N(c3cc(C)cc(C)c3)C2=O)C1` (configuration not stated), the Potency result in assay [1], in assay [2], in assay [3], in assay [4], in assay [5] and in assay [6] was “inactive” in each case.
On to `O=C(Cn1nnc2sc(-c3ccccc3)cc2c1=O)Nc1cccc(C(F)(F)F)c1`, for which the Potency result in assay [1], in assay [2], in assay [3], in assay [4], in assay [5] and in assay [6] was “inactive” in each case.
